# According to ChEMBL document CHEMBL3433997, “St. Jude Leishmania screening dataset” (2016):
# Legend:
# Format in all cases: functional
# [1] = biological target: Solute carrier family 2, facilitated glucose transporter member 1 (Homo sapiens) (UniProt P11166); experiment: ST_JUDE_LEISH: Cytotoxicity at 2uM final concentration against transgenic Leishmania Mexicana promastigotes LmGLUT1 that are glucose transport deficient and complemented with the human glucose transporter GLUT1. Activity is measured by DNA content using SYBR green in vitro
# [2] = biological target: Hexose transporter 1 (Plasmodium falciparum) (UniProt O97467); experiment: ST_JUDE_LEISH: Cytotoxicity at 2uM final concentration against transgenic Leishmania Mexicana promastigotes LmPfHT that are glucose transport deficient and complemented with the Plasmodium falciparum hexose transporter. Activity is measured by DNA content using SYBR green in vitro
# [3] = biological target: Glucose transporter (Leishmania mexicana) (UniProt O61059); experiment: ST_JUDE_LEISH: Cytotoxicity at 2uM final concentration against transgenic Leishmania Mexicana promastigotes LmGT2 that are glucose transport deficient and complemented with the L. Mexicana glucose transporter 2. Activity is measured by DNA content using SYBR green in vitro
# Sequence of Solute carrier family 2, facilitated glucose transporter member 1 (Homo sapiens) (P11166 whole entry): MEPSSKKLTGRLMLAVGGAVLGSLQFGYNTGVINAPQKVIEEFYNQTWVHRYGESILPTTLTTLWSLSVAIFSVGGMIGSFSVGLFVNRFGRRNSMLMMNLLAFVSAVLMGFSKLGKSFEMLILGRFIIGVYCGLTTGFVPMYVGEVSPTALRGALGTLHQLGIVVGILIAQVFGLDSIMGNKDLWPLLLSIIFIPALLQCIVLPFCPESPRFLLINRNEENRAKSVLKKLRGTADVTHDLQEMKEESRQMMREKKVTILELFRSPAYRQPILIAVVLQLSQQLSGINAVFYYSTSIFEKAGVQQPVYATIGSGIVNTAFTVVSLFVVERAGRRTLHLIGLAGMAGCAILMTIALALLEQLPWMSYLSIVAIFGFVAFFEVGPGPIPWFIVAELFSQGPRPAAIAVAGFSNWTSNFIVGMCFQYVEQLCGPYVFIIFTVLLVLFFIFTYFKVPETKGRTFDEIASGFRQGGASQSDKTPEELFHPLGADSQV
Compound,inhibition [1] [%],inhibition [2] [%],inhibition [3] [%]
Cc1cccc2nc(-c3cccc(-c4ccc(NC(=O)c5c[nH]cn5)cc4)c3)[nH]c12,-0.79,-0.73,-1.26
COc1cc2nccc(Nc3ccc(Oc4ccccc4)cc3)c2cc1OC,3.01,9.3,4.02
Cc1ccccc1C1CCN(c2ccc(C(=O)Nc3ccccc3)cn2)CC1,-0.55,-0.98,-5.64
CC(C)C[C@H](Nc1ccnc(NCC2CCCCC2)n1)C(=O)NCCc1ccccc1,3.1,0.57,0.72
CCCCOP(=O)(COc1ccc(CCN(CC(O)COc2cccc3[nH]c4ccccc4c23)CC(O)COc2cccc3[nH]c4ccccc4c23)cc1)C1CCCCC1 (centres undefined),3.64,0.57,0.82
O=C(Nc1ccccc1)N(Cc1cccc(-c2cccc(CNCCc3ccccc3)c2)c1)C1CCN(Cc2ccccc2)CC1,7.12,2.49,4.94
O=c1c(NCCCN(Cc2ccc(F)cc2)c2ccccn2)c(NCc2ccncc2)c1=O,4.35,3.53,5.17
O=C(Cc1ccc[n+]([O-])c1)Nc1cccc(-c2cccc(-c3nc4cc(C(F)(F)F)ccc4[nH]3)c2)c1,2.28,-0.06,5.03
Cc1nnsc1C(=O)Nc1ccc(-c2ccc(-c3nc4cccc(C)c4[nH]3)s2)cc1,5.61,2.76,2.44
Cc1cc(N2CCN(C)CC2)nc2ccc(NC(=O)c3cccc(N(C)C)c3)cc12,7.09,7.99,10.2
O=C(c1ccc(F)c(F)c1)N1CCOC(CCN2CCC(c3ccccc3)CC2)(c2ccc(Cl)c(Cl)c2)C1 (centres undefined),4.15,2.12,3.63
Cc1ccc(C2CC(c3cccs3)=NN2C(=O)c2ccc(Br)o2)cc1 (centres undefined),3.24,1.47,2.89
NC1=NC(c2ccccc2)(c2ccccc2)C(=O)N1Cc1ccc(-c2cccnc2)cc1,2.71,1.53,0.52
CN(Cc1ccc(-c2ccc(C(F)(F)F)cc2)cc1)C(=O)Cn1c(CCc2cccc(F)c2F)nc(=O)c2ccc(N3CCN(CCN4CCCCC4)CC3)nc21,7.76,7.16,3.71
Clc1ccc(-c2cc3c(NCc4ccncc4)nccc3s2)cc1,6.24,4.38,2.2
CCCCCCOc1ccc(C(=O)N[C@H]2CCN(CCCCCNC(=O)/C=C/c3ccc(Cl)c(Cl)c3)C2)cc1,0.31,-0.9,1.12
CCc1nc2c(cnn2CC)c(NC2CCOCC2)c1CNC(=O)c1ccoc1C,6.4,6.38,2.97
CCn1cnc2c(Nc3cccc([N+](=O)[O-])c3)nc(N3CCC(N4CCCCC4)CC3)nc21,0.93,3.03,-0.24
O=C(Nc1ccc(Cl)cc1F)NC1CCN(CCCCCNC(=O)C2CC2c2ccc(Cl)c(Cl)c2)CC1 (centres undefined),1.08,0.8,3.62
Cc1ccc(NC(=O)c2cn(-c3ccccc3)nc2-c2ccc(F)cc2)cc1[N+](=O)[O-],4.38,3.28,1.86
CCCN1CCN(Cc2ccc(C(=O)Nc3ccc(Cl)cc3)cc2)CC1,5.31,4.24,4.34
CN1CCCc2cc(NC(=O)C=Cc3ccc(-c4ccc(F)cc4F)o3)ccc2C1,6.23,5.24,8.04
COc1ccc(NC(=O)CCNc2cc(C)nc(Nc3ccccc3)n2)cc1,5.84,5.64,5.8

Compound,inhibition [1] [%],inhibition [2] [%],inhibition [3] [%]
CC(C)[C@@H](C(=O)NCc1cccc(C(F)(F)F)c1)N1C(=O)CCC1C(=O)Nc1ccc([N+](=O)[O-])cc1 (some centres undefined),2.24,1.67,2.73
CCN1CCCC1CNC(=O)c1cc2c(-c3ccc(Cl)cc3)nn(C)c2s1 (centres undefined),2.89,5.39,2.6
CCn1c(-c2nonc2N)nc2c(-c3cccc(NC(=O)Nc4cccc(C(F)(F)F)c4)c3)ncc(OCCCN)c21,2.47,1.37,0.62
Cc1ccccc1N1CCN(c2ccc(C(=O)NC3CC3)cn2)CC1,10.9,8.46,4.25
COc1ccc(NC(=O)c2ccc(Br)c(C)c2)cc1N1CCN(CCCc2c[nH]c3ccccc23)CC1,-0.69,-0.68,-0.4
CCc1nc(N)nc(N)c1-c1ccc(C(C)(C)C)cc1,13,3.45,0.88
CNC(=O)c1ccc(/C=C/C(=O)N2CCc3ccc(-c4ccccc4)cc3C2c2cccc(C(F)(F)F)c2)cc1 (centres undefined),2.29,-0.01,0.99
CC(C)(C)c1ccc(S(=O)(=O)Nc2ccccc2Cn2nc(N3CCNCC3)ccc2=O)cc1,8.03,7.83,8.79
O=C(Cn1c(CCc2cccc(F)c2F)nc(=O)c2ccccc21)N(CCCN1CCCC1)Cc1ccc(-c2ccc(C(F)(F)F)cc2)cc1,8.01,7.63,9.22
Cn1nccc1C(=O)NCCNCc1ccc(-c2ccc(-c3nc4cc(F)ccc4[nH]3)cc2)cc1,1.91,4.48,5.68
CCCCN(Cc1cc(Cl)c(OCC)c(OC)c1)c1ccc(C(O)(C(F)(F)F)C(F)(F)F)cc1,-0.54,-0.97,-2.65
Cc1ccc(CNC(=O)[C@H](CC(C)C)Nc2cc(C)nc(NCC3CCCCC3)n2)cc1,11.2,9.15,9.26
O=C(Nc1ccc(O)c(-c2nc3ccccc3[nH]2)c1)c1ccc([N+](=O)[O-])cc1,-2.13,-0.21,1.31
CC(C)(CC1CCCCC1)NC(=O)[C@H](CC1CCCCC1)Nc1ccc(C#N)c2ccccc12,1.82,1.4,-1.9
COc1ccc2c(c1)CCCC2NCCCCNC(=O)c1ccc(NC(=O)c2ccc(Cl)cc2)cc1 (centres undefined),1.92,0.37,0.82
CCCC(C)Nc1nc(C)cc(N[C@@H](CC(C)C)C(=O)NC2CCCC2)n1 (some centres undefined),2.53,4.34,3.26
COc1ccc(C(=O)C2CC2CN(C)CC(O)c2cc(C)c(OC)cc2C)cc1 (centres undefined),8.26,7.67,6.57
CC1CN(Cc2ccccc2)CCN1c1ccc(NC(=O)c2cccs2)cc1 (centres undefined),10.9,12.3,10.8
Cc1cccc2nc(-c3ccc(-c4cccc(CNCC5CCCO5)c4)cc3)[nH]c12 (centres undefined),12.7,10.1,8.96
CCN1CCC(N(Cc2ccc(-c3ccc(C(F)(F)F)cc3)cc2)C(=O)Cn2c(CCc3cccc(F)c3F)cc(=O)c3c2CCCC3)CC1,0.35,0.64,0.87
COc1cccc(C(=O)C2CC2CN(C)CC(O)c2cc(C)c(OC)cc2C)c1 (centres undefined),1.05,-1.24,0.15
CN1CCN(c2cccc(-c3nnc(-c4cccc(OCC(=O)NCc5ccc(C(F)(F)F)cc5)c4)o3)c2)CC1,1.77,1.65,2.47
CCN(CCCN1CCCCC1)c1cc(C)nc(Nc2cccc(OC(F)(F)F)c2)n1,1.17,1.62,2.65

Compound,inhibition [1] [%],inhibition [2] [%],inhibition [3] [%]
CC1CCCN1Cc1cccc(-c2ccc(C(=O)NCCOc3ccccc3)s2)c1 (centres undefined),72,38.9,25.7
Cc1cccc2nc(-c3cccc(-c4cccc(NC(=O)CCc5c[nH]cn5)c4)c3)[nH]c12,0.79,0.27,1.56
OCCCCCCNc1ccnc2[nH]c3ccc(I)cc3c12,8.64,6.33,3.14
CN(C)C1CCN(CC#Cc2cc3ncnc(Nc4ccc(OCc5cccc(F)c5)c(Cl)c4)c3s2)CC1,1.79,0.49,2.9
CCC1(CC)NC(N)=NC(=N)N1OCc1ccc(Cl)c(Cl)c1,4.32,3.75,4.43
COc1c(O)cc2oc(-c3ccc(O)cc3)cc(=O)c2c1O,1.18,1.7,3.31
CC(=O)c1ccc(NC(=O)Nc2ccc(N(C)c3ccnc(Nc4cccc(CS(C)(=O)=O)c4)n3)cc2)cc1,-0.18,0.54,4.04
N#Cc1cccc(NC(=O)Nc2ccc(-c3ccc(-c4nc5cc(C(F)(F)F)ccc5[nH]4)cc3)cc2)c1,3.68,1.32,4.14
O=C1OC2(CCN(C(=O)c3ccc(-n4cnnn4)cc3)CC2)CN1Cc1ccc(Cl)c(Cl)c1,2.26,3.05,5.35
NC1=NC2(CCCCC2)N(Cc2ccc(Cl)c(Cl)c2)C(N)=N1,-1.03,-0.28,-0.42
O=C(c1ccc(OCCn2ccnc2)cc1)N1CCC(c2ccc(Br)cc2)C1 (centres undefined),0.09,3.01,0.49
CCN(CC)CCN(Cc1ccc(-c2ccc(C(F)(F)F)s2)cc1)C(=O)Cn1c(CCc2cccc(F)c2F)nc(=O)c2ccccc21,1.5,2.39,2.57
O=C(Cn1c2ccccc2c(=O)c2ccc(Cl)cc21)Nc1ccc(C(F)(F)F)cc1,-0.52,-1.32,-1.59
COCCCNC(=O)C1CCN(C(c2ccc(Cl)cc2)c2ccc(Cl)cc2)CC1,2.3,3.44,4.61
Cn1nc(-c2cccc(CNC3CCc4ccccc43)c2)c2cnc(NCCCN3CCCC3)nc21 (centres undefined),29.9,32.6,25.9
CCCNC(=O)C1CCN(C(c2ccc(Cl)cc2)c2ccc(Cl)cc2)CC1,-0.62,2.95,0.49
Cc1nc(C)c(-c2ccc(Oc3ccc(OC(F)(F)F)cc3)cc2)c(O)c1I,-0.28,0.69,-1.65
COc1ccc2ncc(F)c([C@@H](O)CN3CCC(NCc4cc5c(cn4)OCCO5)CC3)c2c1,2.51,2.79,3.93
CC(C)(C)c1ccc(CN2CCC(CNC(=O)c3cc(-c4ccccc4C(F)(F)F)cs3)C2)cc1 (centres undefined),1.63,3.76,1.21
CN(C)[C@@H]1C(O)=C(C(N)=O)C(=O)[C@@]2(O)C(O)=C3C(=O)c4c(O)ccc(C#Cc5ccccn5)c4C[C@H]3C[C@@H]12,1.83,-0.62,0.74
Cc1c(F)cc(C(=O)NC2CC2)cc1-c1ccc2c(c1)c(C)nn2S(=O)(=O)c1cccs1,4.6,3.16,2.8
CCn1ccc2c(N3CCCC3=O)cc(C(=O)N[C@@H](Cc3ccccc3)[C@H](O)CNCc3cccc(OC)c3)cc21,1.06,1.98,0.14
